Molecules are shown by their SMILES. Screen size: about 59,000 compounds; about 6,500 (11%) were called active. Roughly 15% stayed inconclusive and do not appear here. Cut-off read from the data, not from the text of the source: active = max dye-equivalent concentration above about 10 nM; inconclusive = mostly about 1.1 nM to 9.6 nM; inactive = weaker than that. The sample as a whole holds a higher share of actives than the screen did.

The nature of this assay: qHTS Assay for Spectroscopic Profiling in A350 Spectral Region. As to conditions: Compound autofluorescence, 340/450 nm, Alexa 350 dye-equivalents; active compounds read high. (In general: qHTS replaces the single test concentration by a dilution series.)
As for `COC(=O)[C@@H](NC(=O)NCc1cccc(OC)c1)C(C)C`, the max dye-equivalent concentration result was “inactive”. For `Cc1ccc(OCC(=O)Nc2ccc(-c3nc4ncccc4o3)cc2)cc1` the value was 25 nM (active); for `O=C(Cc1cccs1)N1CCCC(c2nc(-c3ccc(S(=O)(=O)N4CCCC4)cc3)no2)C1` (stereo not given), “inactive”.

For `c1ccc2sc(SCCSc3nc4ccccc4s3)nc2c1`, the max dye-equivalent concentration entry was “inactive”. Then `O=C1C=C(NCCNc2c(F)c(F)c(CO)c(F)c2F)CCC1`, with “inactive”; and `Cn1cc(-c2nc3cnc(N4CCNCC4)nc3n(CCC#N)c2=O)c2ccccc21`, with “inactive”; and `CN1CCN(S(=O)(=O)c2ccc3[nH]cc(C(=O)O)c(=O)c3c2)CC1`, with 12 nM (active). For `Cc1cc2ccccc2n2c(SCC(=O)N3CCN(C(=O)c4ccco4)CC3)nnc12` the value was “inactive”; for `Cc1cc(O)ccc1-c1cnc2ccccc2n1`, “inactive”; for `CCC(CC)C(=O)Nc1cc(C(=O)OC)cc(C(=O)OC)c1`, “inactive”. As to `Cc1ccc(S(=O)(=O)N(C)CC(=O)NC2CCCC2)cc1`, the max dye-equivalent concentration entry is “inactive”.

`O=C(CSc1nnc(-c2ccccc2)o1)N1CCOCC1`: the max dye-equivalent concentration result is “inactive”.

`CCOC(=O)CCCNC(=O)CN1C(=O)NC(CCc2ccccc2)C1=O` (stereo not given): the max dye-equivalent concentration result is “inactive”. For `COc1c(C)cccc1C(=O)Nc1cc(Cl)ccc1N1CCOCC1`, the max dye-equivalent concentration result was “inactive”. `O=C(O)Cc1ccc(NC(=O)c2cccs2)cc1`: the max dye-equivalent concentration result is “inactive”.

On to `O=C(Cn1nc(C(F)(F)F)c2c1CCC2)NCc1ccc(F)cc1`, for which the max dye-equivalent concentration result was “inactive”. Turning to `Cc1nnc(SCC(N)=O)n1CC1CCCO1` (stereo not given), the max dye-equivalent concentration entry was “inactive”. For `O=C(Nc1cccc(F)c1)N1CCC2(CC1)CCN(S(=O)(=O)c1ccccc1)CC2` the value was “inactive”; for `CCc1cc(=O)oc2cc(C)cc(OC(C)C(=O)O)c12` (stereo not given), 110 nM (active). `CSCCC(NC(=O)C1CCC(C)CC1)C(=O)NCc1ccco1` (stereo not given): the max dye-equivalent concentration result was “inactive”.

In the case of `COc1ccc(-c2nc3n(c2Br)CCC3)cc1`, the max dye-equivalent concentration entry was “inactive”. For `Cc1cccc(Cn2c(N3CCN(c4ccccc4)CC3)nc3c2c(=O)n(C)c(=O)n3C)c1` the value was “inactive”; for `Cc1ccccc1NC(=O)c1ccccc1`, “inactive”; for `Cc1ccccc1CN1CCN(C(=O)c2cccc(F)c2)CC1`, “inactive”. For `CCNc1nc(NCC)nc(N(C)n2cnnc2)n1` the value was “inactive”; for `O=S(=O)(NCc1ccc2c(c1)OCO2)c1cccc2nsnc12`, “inactive”; for `Cn1cccc1C(=O)NC(=O)COC(=O)Cc1coc2ccc3ccccc3c12`, 38 nM (active). In the case of `COc1ccc(-n2c(=O)c(-c3cn(C)c4ccccc34)nc3cnc(OC)nc32)cc1`, the max dye-equivalent concentration result was “inactive”. Then `O=C(NCCN1CCOCC1)c1c(F)c(F)c(F)c(F)c1F`, with “inactive”; and `O=C(COc1ccc2c3c(c(=O)oc2c1)CCC3)NC1CCCCC1`, with 82 nM (active). Then `COC(=O)c1c(NC(=O)CSc2nncs2)sc2c1CCCCC2`, with “inactive”; and `O=C1c2ccccc2C(=O)N1c1ccccc1S(=O)C(F)(F)F` (stereo not given), with “inactive”; and `CCOC(=O)c1cc(-c2nnc(-c3cc(OC)c(OC)c(OC)c3)o2)c(C)nc1C`, with 18 nM (active). Take `CS(=O)(=O)N(Cc1nc2sc3c(c2c(=O)[nH]1)CCCC3)C1CCCCC1`: the max dye-equivalent concentration was 44 nM (active).

As for `CC(=O)NC1=NC(=O)CS1`, the max dye-equivalent concentration result was “inactive”. Take `Cc1nn(-c2ccccc2)c(C)c1C(=O)OCC(=O)NC(=O)NC1CCCCC1`: the max dye-equivalent concentration result is “inactive”. For `COc1ccc(N2CCN(C3CC(=O)N(c4ccc5c(c4)OCCO5)C3=O)CC2)cc1` (stereo not given) the value was “inactive”; for `Cc1cc2nc(-c3ccc(NC(=O)c4cccnc4)cc3)oc2cc1C`, 90 nM (active).

As for `Cc1cc(N2CCN(Cc3ccc4c(c3)OCO4)CC2)n2ncnc2n1`, the max dye-equivalent concentration result was “inactive”. For `Cc1nnc(N(Cc2ccco2)C(=O)c2ccno2)s1` the value was “inactive”; for `Nc1nc(N)c2[nH]c(CNc3ccc(C(=O)O)cc3)nc2n1`, “inactive”; for `Cc1ccc2nc(S(=O)(=O)O)[nH]c2c1`, “inactive”. For `O=C(CN(Cc1ccccc1)C(=O)c1ccc2c(c1)OCCO2)NCc1ccc2c(c1)OCO2` the value was “inactive”; for `CCCn1c(SCC(=O)Nc2c(C)cccc2C)nnc1C(C)C`, “inactive”; for `CN(C)CCNC(CC(=O)Nc1ccc(Cl)c(Cl)c1)C(=O)O` (stereo not given), “inactive”.

As to `Cc1cc(C(=O)OCC(=O)c2c(N)n(C)c(=O)n(C)c2=O)c(C)o1`, the max dye-equivalent concentration result was “inactive”. On to `CC1=C2C(=O)OC(c3ccoc3)C2(C)CCC1` (stereo not given), for which the max dye-equivalent concentration result was “inactive”.

For the compound `COc1ccc(-n2c(SCC(=O)Nc3ccc4c(c3)OCO4)nnc2C(C)N2CCCCC2)cc1` (stereo not given), the max dye-equivalent concentration result was “inactive”. Then `COC(=O)c1c(NC(=O)c2cccs2)sc2c1CCCC2`, with 65 nM (active); and `CC(C)C(c1nnnn1C1CCCC1)N1CCN(c2ccccc2F)CC1` (stereo not given), with “inactive”. For `COc1ccc(CCN(Cc2cc3cccc(C)c3[nH]c2=O)C(=O)N2CCCC2)cc1OC` the value was “inactive”.

`O=S(=O)(Nc1ccccc1N1CCOCC1)c1ccc(Cl)s1`: the max dye-equivalent concentration entry is “inactive”. Then `CC(C)c1ccc(-c2nn[nH]n2)cc1`, with “inactive”; and `N=c1c2c3c(sc2ncn1N)CCCCC3`, with “inactive”. Then `Fc1ccc2nc(N3CCCCC3)sc2c1`, with “inactive”.

In the case of `CCOc1ccccc1Nc1nnc(SCC(=O)Nc2cc(C)on2)s1`, the max dye-equivalent concentration result was “inactive”. `CC1=C(C(=O)Nc2ccc(Cl)cc2)C(c2ccco2)NC(=O)N1` (stereo not given): the max dye-equivalent concentration result is “inactive”. Regarding `Cc1ccc(-c2noc(-c3ccccc3C(=O)NCC3CCCO3)n2)cc1` (stereo not given), the max dye-equivalent concentration result is “inactive”. For `CC(=O)OCC(=O)[C@@]1(O)CC[C@@H]2[C@H]3CCC4=CC(=O)C=C[C@]4(C)[C@]3(F)[C@@H](O)C[C@@]21C` the value was “inactive”; for `CC(=O)N1CCN(C(=O)Nc2cccc(C(F)(F)F)c2)CC1`, “inactive”; for `COc1ccc(C2C(C(=O)N3CCN(c4ccc(OC)cc4)CC3)c3ccccc3C(=O)N2C)cc1` (stereo not given), “inactive”. For `C=CCC(NCCCO)c1cccc(OC)c1OC` (stereo not given) the value was “inactive”; for `CC(C)Cn1c(CCC(=O)O)ccc1-c1cccs1`, 410 nM (active); for `COc1ccc(S(=O)(=O)NC(CC(=O)NCc2ccccc2OC)c2ccco2)cc1` (stereo not given), “inactive”. `O=C(Nc1ccon1)c1cccc(Cl)c1`: the max dye-equivalent concentration entry is “inactive”. For `O=C(Nc1ccccc1)Nc1ccccc1C(=O)NCc1ccco1` the value was “inactive”; for `Cc1cc(=O)n2c3c(cccc13)CCC2`, “inactive”; for `CCn1c(Cc2ccccc2)nnc1SCC(=O)Nc1ccccc1`, “inactive”. Then `CC(C)(C)c1cc(C(=O)NCc2cccnc2)ccn1`, with “inactive”; and `COc1ccc(C(=O)n2nc(-c3ccc(C)cc3)nc2N)cc1OC`, with 31 nM (active). Then `C[C@@H]1C[C@H]2[C@@H]3C[C@H](F)C4=CC(=O)C=C[C@@]4(C)[C@]3(F)[C@H](O)C[C@]2(C)[C@@]1(O)C(=O)CO`, with “inactive”. Regarding `CCOc1ccccc1C(=O)NCCCn1ccnc1`, the max dye-equivalent concentration entry was “inactive”.

Turning to `CCC(=O)Nc1nc2ccccc2n1Cc1ccccc1C`, the max dye-equivalent concentration result is “inactive”. For `Cc1cccc(C(=O)Nc2ccc(CC(=O)O)cc2)c1` the value was “inactive”; for `COCCCNC(=O)c1ccc2c(c1)ncn2-c1ccccc1OC`, “inactive”; for `COc1ccc(-c2c3c(=O)n(C)c(=O)n(C)c3cn2-c2cccc(OC)c2)cc1`, 14 nM (active). Consider `CSCCC1NC2(C(=O)Nc3ccc(Cl)cc32)[C@@H]2C(=O)N(C3CCCC3)C(=O)[C@H]12` (stereo not given in full), for which the max dye-equivalent concentration entry was “inactive”. Consider `O=C(/C=N/O)Nc1ccccc1`, for which the max dye-equivalent concentration result is “inactive”. For `O=C(c1cccs1)N1CCC(c2nc3ccccc3s2)CC1`, the max dye-equivalent concentration entry is “inactive”. Then `O=C(O)CN1C(=O)CC(Cc2ccccc2)C1=O` (stereo not given), with “inactive”; and `Cc1ccc(C(c2nnnn2C(C)(C)C)N2CCc3ccccc3C2)cc1` (stereo not given), with “inactive”; and `CS(=O)(=O)N1CCC2(CC1)CN(c1ccncc1)C2`, with “inactive”. For `CSCCC(NS(=O)(=O)/C=C/c1ccccc1)C(=O)N1CCC(C)CC1` (stereo not given) the value was “inactive”; for `O=C(c1ccco1)N1CCC[C@@]2(CCN(c3ccccc3)C2)C1`, “inactive”; for `COc1ccc(OC)c(C(=O)CSc2nnc(-c3cccs3)o2)c1`, 150 nM (active). Then `CNC(=O)c1nnn(-c2ccccc2)c1C(=O)NC`, with “inactive”; and `Cc1c(NC(=O)c2coc(=O)c(Br)c2)c(=O)n(-c2ccccc2)n1C`, with 220 nM (active).

For the compound `CS(=O)(=O)N(CC(=O)N1CCN(Cc2ccc3c(c2)OCO3)CC1)c1ccc2c(c1)OCO2`, the max dye-equivalent concentration result is “inactive”. Then `Cc1ccc(-c2c3c(=O)n(C)c(=O)n(C)c3cn2-n2cnnc2)cc1`, with “inactive”.

Turning to `CN(C)c1ccc(CNC23CN4CN(CN(C4)C2)C3)cc1`, the max dye-equivalent concentration result was “inactive”. On to `c1ccc(CCN2CCN=C2Cc2ccccc2)cc1`, for which the max dye-equivalent concentration result was “inactive”. Then `O=c1oc2cc(O)ccc2cc1-c1ccc(F)cc1`, with 100 nM (active). For `O=C(NCc1ccccn1)c1cc2ccccc2oc1=O` the value was 21 nM (active); for `Cc1noc(C)c1-c1cc(NCc2cccnc2)ncn1`, “inactive”. Then `O=C(OCc1cc2ccccc2[nH]c1=O)c1cccnc1`, with “inactive”; and `CCCSc1nc2c(c(=O)n(C)c(=O)n2C)n1Cc1ccc(C)cc1`, with “inactive”; and `CCN(CC)CCN1C(=O)C(=O)/C(=C(/O)c2ccc(OC)c(OC)c2)C1c1ccccn1` (stereo not given), with 42 nM (active).

`O=C(c1ccc2c(c1)OCCO2)C1CCN(S(=O)(=O)c2cccc(F)c2)CC1`: the max dye-equivalent concentration is 12 nM (active).

For the compound `Cn1c(-c2ccc(F)cc2)cnc1SCC(=O)NCc1ccco1`, the max dye-equivalent concentration result was “inactive”. On to `COc1ccc(C2CC(c3ccc(C)cc3)Nc3nc(N)nn32)cc1` (stereo not given), for which the max dye-equivalent concentration is 2800 nM (active). With `Cc1ccc(OCC(=O)Nc2ccc(-c3nnc(-c4ccco4)o3)cc2)cc1`, the max dye-equivalent concentration entry is “inactive”. Consider `CCCCn1c(=S)[nH]c2ncccc2c1=O`, for which the max dye-equivalent concentration entry was “inactive”. Consider `Cn1c(-c2ccco2)nc2cc3ccccc3cc21`, for which the max dye-equivalent concentration is 1100 nM (active). `CCOc1cccc(-c2nnc3sc(COc4ccc(OC)cc4)nn23)c1`: the max dye-equivalent concentration entry was “inactive”. Then `CCOc1ccc(-c2nnn(CC(=O)N3CCN(c4ccc(OC)cc4)CC3)n2)cc1OCC`, with “inactive”.

Source of the values: PubChem BioAssay AID590 (National Center for Advancing Translational Sciences (NCATS), 2007).
